Shown are actives, neighbours in structure and some others; about 2.3% of the full set was active somewhere.
pPAFAH FP inh: inhibitors of human plasma PAF acetylhydrolase (pPAFAH). inhibition, % at 3.39 µM. 1.5% of 330,000 active. recombinant pPAFAH, FP-rhodamine probe fluorescence polarization;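 active = inhibition above the mean inhibition across the screen plus 3 SD, cut at about 25% in these data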;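 also: inhibitors block binding of the rhodamine activity-based probe so polarization drops; 0% = enzyme with DMSO and 100% = wells lacking pPAFAH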
Target sequence (Q13093 whole entry, looked up): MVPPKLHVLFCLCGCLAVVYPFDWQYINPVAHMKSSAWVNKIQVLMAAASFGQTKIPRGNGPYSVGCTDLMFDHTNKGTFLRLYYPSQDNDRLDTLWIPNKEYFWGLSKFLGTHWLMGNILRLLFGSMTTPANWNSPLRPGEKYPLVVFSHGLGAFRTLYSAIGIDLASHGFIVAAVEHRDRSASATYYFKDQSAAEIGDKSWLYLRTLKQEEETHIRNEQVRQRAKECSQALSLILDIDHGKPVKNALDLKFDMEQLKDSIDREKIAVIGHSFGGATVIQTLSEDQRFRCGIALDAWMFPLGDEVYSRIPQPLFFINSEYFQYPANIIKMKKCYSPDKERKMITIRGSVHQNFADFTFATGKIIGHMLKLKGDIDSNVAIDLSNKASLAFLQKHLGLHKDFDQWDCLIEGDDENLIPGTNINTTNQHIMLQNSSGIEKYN
PAD4 inh: PAD4 (human) enzyme inhibition; Q9UM07; recombinant PAD4, RCA probe fluorescence polarization; inhibition, % at 6.36 µM; 0.41% of 330,000 active;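 active = percent inhibition above a cutoff equal to the mean of all tested compounds plus 3 SD, cut at about 15% in these data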;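 also: 0% = PAD4 with RCA probe and DMSO and 100% = probe without PAD4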
Fam108B inh: blocks mouse Fam108B hydrolase in RBBP9 counter-screen | 0.33% of 300,000 active | recombinant Fam108B, FP-Rh probe fluorescence polarization | AID 1947 | inhibition, % at 9.51 µM;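 active = inhibition above the screen mean inhibition plus 3 SD, computed separately per campaign, cut at about 18% in these data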;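 also: inhibitors lower polarization as less probe binds the enzyme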
PME-1 primary: blocks human protein phosphatase methylesterase 1; Q9Y570; recombinant PME-1, FP-Rh probe fluorescence polarization; inhibition, % at 5.9 µM; 0.53% of 320,000 active;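 active = inhibition above the campaign mean of all compounds plus 3 SD, cut at about 26% in these data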;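 also: competitive labeling of PME-1 active site by serine hydrolase directed probe; 0% = PME-1 with DMSO and 100% = wells lacking PME-1 enzyme; inhibitors block probe labeling so polarization falls and inhibition rises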
GSTO1 counter: counter-screen for RBBP9 inhibitors: inhibitors of human GSTO1; P78417; recombinant GSTO1, activity-based probe fluorescence polarization; inhibition, % at 5.96 µM; 1.1% of 300,000 active;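 active = inhibition above the campaign mean inhibition plus 3 SD, cut at about 35% in these data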;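 also: 0% = GSTO1-1 with DMSO and 100% = wells lacking GSTO1-1 enzyme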
* hit, by the source's call; . = no result shown.

SMILES	pPAFAH FP inh	PAD4 inh	Fam108B inh	PME-1 primary	GSTO1 counter
c1ccc2c(c1)nnn2-c1ncnc2sc3c(c12)CCCC3	0	-3	0	1	-4
O=C(/C=C/c1ccccc1[N+](=O)[O-])c1ccccc1Br	4	-3	-2	2	17
CCOc1cccc(C(=O)Nc2ccc3c(c2)OCCO3)c1	-4	-1	2	-2	-2
CCCCC(=O)NC(c1ccc(N(CC)CC)cc1)c1ccc2cccnc2c1O (centres undefined)	26*	-7	-1	-3	-9
C/C(=N\Nc1nc(-c2ccccc2O)nc2ccccc12)c1ccccc1	-3	0	0	17	11
O=C(OCc1c(Cl)cccc1Cl)c1cccnc1	33*	0	2	0	-8
O=C(O)c1cc([N+](=O)[O-])ccc1NCc1ccccc1	3	0	-3	5	0
O=C(O)CCn1cc(C2CC(c3ccccc3)=NN2c2ccccc2)c(-c2ccccc2)n1 (centres undefined)	27*	4	2	5	5
Oc1cc(Br)ccc1C=Nc1ccc(N2CCCCC2)cc1	21	10	-1	0	53*
N#C/C(=C\c1ccc(-c2ccccc2[N+](=O)[O-])o1)C(=O)Nc1nc(-c2cccs2)cs1	30*	-9	6	29*	19
CC(C)(C)CC(C)(C)c1ccc(OCCOCC[N+](C)(C)Cc2ccccc2)cc1	26*	2	1	7	5
CCCOc1ccc(CC(=O)N/N=C\c2ccc(F)cc2)cc1	8	-2	0	-2	4
Cc1cccc(C2Nc3cccc4cccc(c34)N2)c1	4	-1	13	11	37*
CNC(=S)N(CCN(C)C)Cc1cc2cc3c(cc2[nH]c1=O)OCO3	3	1	6	-2	6
CCOc1ccc(N(C)c2ccc(/C=C3/SC(=S)NC3=O)cc2)cc1	6	-28	3	-6	-1
CC(=O)Nc1ccc(OC(=O)N2CCCC2)cc1	4	1	-1	3	2
COc1ccc(OC)c(C(C)NS(=O)(=O)c2cccs2)c1 (centres undefined)	5	-4	.	3	.
CC(NC(=O)Cn1ncc(Cl)c(Cl)c1=O)C12CC3CC(CC(C3)C1)C2 (centres undefined)	14	5	2	2	37*
COc1cccc(/C=N/Nc2nc3ccccc3n3cnnc23)c1O	4	-10	11	29*	0
COc1ccc(NC(=O)CSc2nc(N)c(C(=O)Nc3ccc(N(C)C)cc3)s2)cc1	-5	-10	7	3	14
COc1ccc(OC)c(N(CC(=O)NCCSCc2ccc(C)cc2)S(C)(=O)=O)c1	2	0	0	-1	3
CCOc1ccc(NS(=O)(=O)c2ccc(-c3coc(C)n3)cc2)cc1	29*	-5	3	-6	15
Clc1ccccc1Cn1c(/C=C/c2ccco2)nc2ccccc21	31*	-11	-3	-6	-1
CCc1nnc(NC(=O)CSc2nc3c(c(=O)n2CC)SC(C)C3)s1 (centres undefined)	6	-3	-2	7	35*
C=CCOc1ccc(/C=N/NC(=O)c2cc3c(OC)cc(OC)cc3[nH]2)cc1	2	1	13	41*	-25
SMILES	pPAFAH FP inh	PAD4 inh	Fam108B inh	PME-1 primary	GSTO1 counter
COc1cc(/C=N/NC(=O)c2cccc(NC(=O)c3ccccc3)c2)ccc1O	8	-7	11	10	-4
O=C(NN=C1CCCCC1)Nc1ccccc1Cl	4	-1	3	-3	-5
O=C(O)Cc1ccc(-c2ccccc2-c2ccccc2)cc1	29*	1	1	-1	9
CCc1cccc(NC(=O)c2ccc(NS(=O)(=O)c3c(C)noc3C)cc2)c1	29*	-2	-2	1	-10
Cc1cc(=O)[nH]c2ccc(S(=O)(=O)Nc3ccccc3)cc12	26*	1	2	6	-7
O=C(CNc1ccc2ccccc2c1)N/N=C/c1ccc(OC(=O)/C=C/c2ccco2)cc1	12	3	16	30*	1
CC1=NN(C(=O)c2ccccc2F)C(O)(c2ccc(Cl)cc2)C1 (centres undefined)	5	1	1	-6	8
O=C(c1cccc(C(=O)N2CCN(c3ncccn3)CC2)c1)N1CCN(c2ncccn2)CC1	4	2	1	7	-2
